Among all 340,000 compounds or so, about 2,100 (0.62%) were called active.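 The calls were made as follows: active = first-screen hits whose inhibition reached a set limit at any dose in the follow-up dose series; inconclusive = inhibition above the set first-screen limit but never retested; inactive = the rest.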 A selection follows. Entries with a potency or affinity are not part of this list.
Molecular target: Rac GTPase-activating protein 1 (Homo sapiens) (UniProt Q9H0H5)
Experiment: MgcRacGAP GTPase-activating activity inhibitors, confirmation, biochemical, ADP Hunter fluorescence, primary and confirmatory (AID 624330);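 also: fluorescence reports GDP produced by GAP-driven GTP hydrolysis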
Conditions: MgcRacGAP-stimulated Rac1 GTP hydrolysis, at 30 µM, stronger effect = higher value, GST-tagged Rac1 F28L mutant substrate

Rac GTPase-activating protein 1 (Homo sapiens), sequence (Q9H0H5 whole entry, looked up): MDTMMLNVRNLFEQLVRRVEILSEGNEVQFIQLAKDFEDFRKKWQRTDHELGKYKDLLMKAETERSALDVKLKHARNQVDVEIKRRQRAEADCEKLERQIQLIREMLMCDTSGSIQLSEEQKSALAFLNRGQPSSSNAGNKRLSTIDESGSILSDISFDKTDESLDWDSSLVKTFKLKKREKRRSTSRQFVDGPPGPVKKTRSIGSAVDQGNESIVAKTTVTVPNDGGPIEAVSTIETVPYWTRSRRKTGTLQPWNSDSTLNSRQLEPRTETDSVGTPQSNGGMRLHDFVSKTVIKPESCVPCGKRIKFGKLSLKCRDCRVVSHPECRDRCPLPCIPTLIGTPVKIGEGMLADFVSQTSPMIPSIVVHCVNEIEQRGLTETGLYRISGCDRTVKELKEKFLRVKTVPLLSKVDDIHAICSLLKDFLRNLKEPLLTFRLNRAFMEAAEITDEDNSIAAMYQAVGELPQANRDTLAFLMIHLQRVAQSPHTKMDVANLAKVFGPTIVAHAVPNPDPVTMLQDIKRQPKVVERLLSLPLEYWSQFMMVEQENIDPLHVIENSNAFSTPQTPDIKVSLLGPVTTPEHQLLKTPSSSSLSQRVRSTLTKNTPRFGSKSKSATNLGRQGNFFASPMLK

inhibition, inactive:
Oc1c(Br)cc(C2N=C(c3ccccc3)NO2)cc1Br (configuration not stated) -1.87%, Brc1ccc(-c2ccccc2)cc1 1.25%, C/C(=N\NC(=O)CNC(=O)c1ccccc1F)c1ccco1 2.16%, CN(CC(=O)Nc1cc(Cl)cc(Cl)c1)Cc1cccs1 3.5%, O=C(COC(=O)CNC(=O)c1cccs1)Nc1ccccc1C(F)(F)F 8.33%, Cc1ccc(NC(=O)COC(=O)CCC(=O)c2cccs2)cc1 6.66%, CC(=O)c1ccc(NC(=O)COC(=O)Cc2ccsc2)cc1 8.16%, CCCOC(=O)c1ccc(NC(=O)CN(C)Cc2cccs2)cc1 10.3%, CCOc1ccc(NC(=O)COC(=O)Cc2ccsc2)cc1 2.81%, COc1ccc(NC(=O)COC(=O)CNC(=O)c2cccs2)cc1Cl 2.23%, CCN(CC)c1ccc(NC(=O)COC(=O)c2cccs2)cc1 21.8%, CCCCC[C@H]1CN(Cc2ccccc2)C(=O)[C@@H]1CC(=O)NCc1ccccc1 8.29%, Cc1cccc(OCC(=O)Nc2nnc(S(=O)(=O)N3CCCCCC3)s2)c1 9.88%, Cc1[nH]c(C)c(S(=O)(=O)NCc2ccco2)c1C(=O)N1CCCCC1 16.2%, COc1ccccc1NC(=O)c1ccc[n+]([O-])c1 4.42%, Cc1cc(F)ccc1S(=O)(=O)Nc1ncnc2sccc12 -6.18%, COc1ccc(CNC(=O)O[C@@H]2C[C@H]3C(=O)N(c4ccccc4)C(=O)[C@H]3[C@@]3(CN(S(=O)(=O)c4ccc(C)cc4)C[C@H]3C)[C@@H]2O)cc1OC 13.3%, Cc1cn([C@@H](CCCCNC(=O)OC(C)(C)C)C(=O)NCCCCCCCCCCC(=O)N2CCN(C(=O)OC(C)(C)C)CC2)nn1 3.56%, Cc1ccccc1SCC(=O)OCC(=O)NCCNC(=O)COC(=O)CSc1ccccc1C 2.21%, CCN(CC)c1ccc(NC(=O)COC(=O)CSc2ccc(Br)cc2C)cc1 7.43%, O=C(Cn1ccc(C(F)(F)F)n1)N=Nc1c(O)[nH]c2ccccc12 4.76%, CCc1ccc(S(=O)(=O)NCCc2cn3cccc(C)c3n2)s1 4.85%, Oc1c(C=Nc2ccc(Cl)cn2)sc2ccccc12 8.33%, O=[N+]([O-])c1ccc(O)c(N=Cc2sc3ccccc3c2O)c1 27.9%, COc1ccc(N=Cc2sc3ccccc3c2Cl)cc1 11%, Cc1ccc(O)c(N=Cc2ccc(C)s2)c1 -11.5%, CN(C)C(=O)CSc1nc(-c2ccccc2)c(-c2ccccc2)o1 2.82%, COc1ccc(OC(=O)c2ccc(OC)c(S(=O)(=O)N3CCOCC3)c2)cc1 22.8%, O=C(Nc1ccc2c(c1)OCCO2)c1ccc(Br)c(S(=O)(=O)N2CCOCC2)c1 -4.87%, O=C(Oc1ccc(OC(=O)c2ccncc2)cc1)c1ccncc1 5.17%, COc1ccc(C(=O)Oc2ccc3c(c2)OCO3)cc1OC 7.69%, COc1ccc(CCN2C(=O)c3ccccc3NC2c2cc(Cl)c(O)c(OC)c2)cc1 (configuration not stated) 7.25%, COC(=O)c1c(NC(=O)CC2SC(N)=NC2=O)sc(C)c1C (configuration not stated) -4.36%, Nc1cc2c(cc1Cl)N(Cc1ccccc1)C(=O)CO2 4.01%, Cc1cc2c(NCC(C)O)ncnc2s1 (configuration not stated) 8.37%, CSCC(=O)N1CCCC(N2CCN(c3ccc(F)cc3)CC2)C1 (configuration not stated) 15.7%, Cc1ccccc1OCC(=O)Nc1ccc(N2CCN(C(=O)c3ccco3)CC2)cc1 10.3%, COc1ccc(CCNC(=O)COC(=O)c2cc(OC)c(OC)cc2OC)cc1OC 7.3%, C=CCOc1ccc(Cl)cc1CNCCCN1CCOCC1 1.5%, C=CCc1cc(Cl)ccc1OCCCNC(C)C 23.5%, C=CCc1cc(C)ccc1OCCn1ccnc1 17.7%, C=CCc1cc(Cl)ccc1OCCOCCN(C)C 22%, C=CCc1ccccc1OCCn1ccnc1 9.27%, C=CCc1cc(C)ccc1OCCOCCn1ccnc1 15.9%, C=CCc1cc(Cl)ccc1OCCCn1ccnc1 19.6%, C=CCc1cc(Cl)ccc1OCCNCCOC 10.8%, COc1ccc(NC(=O)N2CCN(S(=O)(=O)c3ccc(F)cc3)CC2)c(OC)c1 7.35%, CCCCCCCNC(=O)C1(CC2CC(c3ccc(Cl)cc3)=NO2)CCN(C(=O)CCCCCBr)CC1 (configuration not stated) 3.79%, COc1ccc2cc(CN(CC3COCCO3)S(=O)(=O)c3ccccc3)c(=O)[nH]c2c1 (configuration not stated) -14.3%, Cc1onc(-c2ccccc2)c1C(=O)N/N=C/c1ccco1 4.91%, N#Cc1ccc(NC(=O)Cn2c3[n+](c4ccc(C(F)(F)F)cc42)CCCCC3)cc1 -1.69%, CNc1nc(-c2ccc3c(c2)CCN3C(=O)c2ccccc2C)cs1 10.3%, COc1ccc(-c2cc(C(=O)Nc3cccnc3Cl)no2)cc1 9.21%, C=CCn1ccc2c([N+](=O)[O-])cccc2c1=O 8.97%, COCCNC(=O)c1ccccc1NC(=O)c1ccccc1N(C)S(=O)(=O)c1ccc(C)cc1 3.63%, CC1CCCN(C(=O)c2cc(S(=O)(=O)N3CCCCC3)c[nH]2)C1 (configuration not stated) -0.16%, CCCc1nc(NCc2ccccc2)c(C#N)c2c1CCCC2 8.86%, Cc1c(NC(=O)c2ccc(S(=O)(=O)N3CC(C)OC(C)C3)cc2)c(=O)n(-c2ccccc2)n1C (configuration not stated) 4.26%, COc1ccc(NC(=O)CCC(=O)c2ccc(C(C)C)cc2)cc1 12.2%, COc1ccc(C(=O)CCC(=O)Nc2cccc(Cl)c2)cc1 4.1%, CCOc1ccccc1N1CCN(CC(=O)Nc2ccnn2C2CCCC2)CC1 5.05%, CN(C(=O)CSc1nc2scc(-c3ccccc3)c2c(=O)[nH]1)c1ccccc1 6.96%, O=C1c2ccccc2CN2C(=O)c3ccccc3CN12 3.55%, Cc1ccc(CN2CCN(C/C=C/c3ccc(F)cc3)CC2CCO)o1 (configuration not stated) 7.9%, CC(C)CCN1CCN(C/C=C/c2ccco2)CC1CCO (configuration not stated) 14.2%, COc1ccc(/C=C/CN2CCN(CC(C)C)C(CCO)C2)cc1 (configuration not stated) 5.86%, COc1ccccc1/C=C/CN1CCN(Cc2ccc(C)o2)C(CCO)C1 (configuration not stated) 11%, CC(C)(C)c1ccc(OC(=O)c2ccc3snnc3c2)cc1 4.25%, CC(=O)N/C(=C\c1ccccc1)C(=O)OCC(=O)NC(=O)c1ccccc1 5.8%, CC(OC(=O)C1CC(=O)N(Cc2ccco2)C1)C(=O)Nc1cccc(C#N)c1 (configuration not stated) 6.14%, O=C(CN(C(=O)c1csnn1)c1ccc(F)cc1)NCCc1ccccc1 7.07%, COc1ccc(C(O)Cc2nccn2C)cc1 (configuration not stated) 2.89%, Cc1cccc(-n2cnc(C(=O)O)c2)n1 4.99%, CC(=O)Nc1ccc(NC(=O)c2ccnn2C)cc1 3.95%, Cn1nccc1C(=O)Nc1ccc(Cl)cc1 -1.74%, C=CCN(C(=O)c1csnn1)C(C(=O)NC1CCCC1)c1ccc(F)cc1 (configuration not stated) 5.68%, COc1ccccc1CNC(=O)C[C@@H]1C[C@H]2c3cc(NC(=O)c4ccc5c(c4)OCO5)ccc3O[C@H]2[C@@H](CO)O1 13.4%, COC(=O)C[C@@H]1C[C@H]2c3cc(N(C)C)ccc3O[C@H]2[C@H](CO)O1 18.6%, O=C1CN(S(=O)(=O)c2cccc(Cl)c2Cl)c2ccccc2N1 4.66%, COc1cc([N+](=O)[O-])ccc1NC(=O)CCN1C(=O)C2C3CCC(C3)C2C1=O (configuration not stated) 6.61%, COc1ccc(C)cc1NC(=O)CNCc1cccs1 0.81%, CC(=O)c1ccc(NC(=O)CNCc2cccs2)cc1 28.6%, O=C(CNC(=O)c1ccco1)Nc1ccc(N2CCCCCC2)cc1 30.4%, S=C(NCc1ccco1)Nc1ccc(Oc2ccccc2)cc1 1.09%, COc1ccc(NC(=O)Cc2cccs2)c(OC)c1 8.99%, O=C(Cc1ccccc1)Nc1ccc(N2CCCCC2)cc1 1.26%, O=C(NCc1ccco1)c1ccc(Oc2ccccc2)cc1 1.55%, O=C(CNCc1cccs1)Nc1ccc(S(=O)(=O)N2CCCCC2)cc1 14.5%, CCCOC(=O)C(C)n1cnc2scc(-c3ccc(C)cc3)c2c1=O (configuration not stated) 8.26%, N#CC(=C(O)CN1CCN(c2ccccc2F)CC1)c1nc(-c2ccccc2)cs1 6.97%, CCOC(=O)CSc1nc2ccc(N3CCOCC3)cc2c(=O)n1Cc1ccccc1 1.81%, O=C1NCC(NC(=O)C(F)(F)F)c2cc3c(cc21)OCO3 (configuration not stated) -0.85%, CCN1C(=O)[C@H]2[C@H]3CN=C(SCc4ccccc4)N3[C@@](C)(C(=O)OC)[C@H]2C1=O 13.1%, Cc1ccc(C(=O)c2c(NC(=O)CSc3nnc(N)s3)sc3c2CCCC3)cc1 -2.45%, CCN(CC)C(=O)C(=O)Nc1ccc(Oc2ccccc2)cc1 2.61%, CCOC(=O)N1CCN(CC(=O)Nc2ccc(Oc3ccccc3)cc2)CC1 5.48%, Cc1ccc(-c2nc3cnccn3c2Nc2ccc3c(c2)OCCO3)o1 12.5%
